Test results published in PubChem BioAssay AID493087 (The Scripps Research Institute Molecular Screening Center, 2011).
The campaign covered roughly 340,000 compounds. About 240 (0.071%) were called active. The list comes from a sample in which actives are over-represented; it also holds similar structures and randomly drawn compounds. Values without a mark were called inactive.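 The calls were made as follows: active = activation above the mean of all tested compounds plus 3 SD, set per screening campaign (cut at about 17% in these data); inactive = the rest.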

Target: Insulin-degrading enzyme (Homo sapiens) (UniProt P14735)
Experiment: enhanced cellular IDE Abeta cleavage – fluorescence polarization, HEK cells, FAbeta-B substrate, primary screen (AID 493087)
Settings: at 5.96 µM, active compounds read high, 0% vehicle, 100% cell-free pure enzyme wells

Sequence of Insulin-degrading enzyme (Homo sapiens) (P14735 whole entry, looked up): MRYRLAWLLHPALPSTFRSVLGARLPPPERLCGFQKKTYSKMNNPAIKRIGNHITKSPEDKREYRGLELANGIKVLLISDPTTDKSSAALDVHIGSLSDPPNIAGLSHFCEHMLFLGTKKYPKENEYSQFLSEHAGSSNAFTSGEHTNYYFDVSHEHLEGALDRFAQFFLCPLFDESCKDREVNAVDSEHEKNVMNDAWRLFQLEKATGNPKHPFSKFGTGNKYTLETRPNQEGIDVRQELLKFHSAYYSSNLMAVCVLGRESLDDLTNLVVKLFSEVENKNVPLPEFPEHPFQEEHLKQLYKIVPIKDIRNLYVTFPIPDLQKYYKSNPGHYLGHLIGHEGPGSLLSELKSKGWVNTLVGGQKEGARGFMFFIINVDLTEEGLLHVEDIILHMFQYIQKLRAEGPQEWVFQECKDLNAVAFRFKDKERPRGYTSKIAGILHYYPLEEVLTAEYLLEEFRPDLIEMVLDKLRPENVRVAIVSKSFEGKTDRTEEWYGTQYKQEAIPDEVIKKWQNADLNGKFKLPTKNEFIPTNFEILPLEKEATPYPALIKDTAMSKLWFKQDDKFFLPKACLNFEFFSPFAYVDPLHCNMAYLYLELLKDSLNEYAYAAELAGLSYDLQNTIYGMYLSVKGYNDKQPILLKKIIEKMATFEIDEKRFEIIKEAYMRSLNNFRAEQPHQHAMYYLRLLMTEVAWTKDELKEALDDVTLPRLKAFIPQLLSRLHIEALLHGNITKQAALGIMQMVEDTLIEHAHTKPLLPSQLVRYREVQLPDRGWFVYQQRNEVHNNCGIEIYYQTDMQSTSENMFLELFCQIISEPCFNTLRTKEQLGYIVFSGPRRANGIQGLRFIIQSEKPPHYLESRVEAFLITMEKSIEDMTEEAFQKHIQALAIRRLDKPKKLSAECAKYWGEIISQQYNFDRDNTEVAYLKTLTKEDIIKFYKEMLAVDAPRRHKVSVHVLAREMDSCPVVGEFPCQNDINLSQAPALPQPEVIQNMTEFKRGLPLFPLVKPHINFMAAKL

First: Cc1ccccc1CSCCNC(=O)c1ccc(N(C)S(=O)(=O)c2ccccc2)cc1
Second: CC(=O)Nc1ccc(S(=O)(=O)NCC(=O)OCc2cc(=O)oc3ccc4ccccc4c23)cc1
The activation of the first is lower: 1.48% for the first, 3.05% for the second.

First: O=c1c([N+](=O)[O-])cccn1Cc1ccc(F)cc1Cl
Second: O=C(Nc1nn(Cc2ccccc2F)cc1Br)c1cccs1
The activation of the first is lower: -1.28% for the first, 2.02% for the second.

Compared with `Cc1ccc(CNC(=O)CCCNC(=O)c2ccc(Cl)cc2)n1C`, `Cc1ccc(COc2ccc(C(=O)NN)cc2)cc1` is lower in activation: 5.76% for the first, -2.7% for the second.

Going from `CCOc1cc(/C=C2\SC(N3CCCC(C)C3)=NC2=O)ccc1O` (configuration not stated) to `CCOc1ccc(S(=O)(=O)N2CCCCCC2)c2ccccc12`, the activation rises from -15.9% to 7.79%.

First: CCC(=O)NNc1cc(=O)c2c(=O)n(C)c(=O)n(C)c2[nH]1
Second: CCOC(=O)C1CCN(S(=O)(=O)c2ccc3c(c2)N(C)C(=O)CC(=O)N3C)CC1
The activation of the first is lower: 3.85% for the first, 4.32% for the second.

Compared with `Cc1noc(C)c1CSCC(=O)Nc1ccc(Br)cc1Cl`, `CN(C)C(=O)c1cc(Br)ccc1Cl` is higher in activation: 2.79% for the first, 7.04% for the second.

Compared with `CC1=C/C(=N\OS(=O)(=O)c2ccccc2)C=CC1=O`, `COC(=O)[C@]1(S(=O)(=O)c2ccccc2)C[C@@H]2ON=C(c3ccc(OC)cc3)[C@@H]2C1` is higher in activation: -10.8% for the first, -5.33% for the second.

Going from `Cc1cccc(NC(=O)c2cccc(C(=O)Nc3cccc(C)c3C)n2)c1C` to `O=C(CNC(=O)OCc1ccccc1)Oc1cc2oc(=O)cc(-c3ccccc3)c2cc1Cl`, the activation rises from -1.85% to 3.87%.

Going from `CC(C)(C)C1C/C(=C/c2ccco2)C(=O)/C(=C/c2ccco2)C1` (configuration not stated) to `COc1ccc(C2=NOC(C(=O)NCc3ccco3)C2)cc1OC` (configuration not stated), the activation rises from -0.63% to -0.49%.

Going from `CC1CCN(C(=O)C2CCN(S(=O)(=O)N3CCC4(CC3)OCCO4)CC2)CC1` to `Cc1ccc(Cl)cc1NC(=O)CN1CCN(S(=O)(=O)N2CCOCC2)CC1`, the activation rises from 0.48% to 3.41%.

Compared with `CCOC(=O)N1CCN(Cc2nc3ccc([N+](=O)[O-])cc3c(=O)n2-c2cccc(OC)c2)CC1`, `COc1ccc(N2CCN(C(=O)c3ccc(N4CCCCS4(=O)=O)cc3)CC2)cc1` is lower in activation: 1.47% for the first, 1.3% for the second.

First: CCOc1ccc(N2C(=O)/C(=C/c3ccc(C)o3)N(C)C2=S)cc1
Second: COc1ccc(-c2csc3ncnc(Oc4ccc5c(C)cc(=O)oc5c4)c23)cc1
The activation of the first is higher: 2.68% for the first, -0.97% for the second.

Compared with `CCC(C)(C)NC(=O)CN(C(=O)C(=O)Nc1ccc2c(c1)OCCO2)C(C)(C)CC`, `CCCCOc1ccc(NC(=O)CSCC(=O)OCC)cc1` is lower in activation: 4.63% for the first, 0.69% for the second.

Going from `CCOC(=O)C1(C(F)(F)F)N=C(N(C)C)OC(N(C)C)=N1` to `COC(=O)COc1ccc2c(=O)c(Oc3ccccc3Br)coc2c1`, the activation falls from 8.14% to 1.55%.

Compared with `C#CCOCCOCCOCCNc1nc(N2CCN(C(=O)Cn3cc(CCCCN)nn3)CC2)nc(N2CCN(C(=O)[C@H](CCCCN)n3cc(CCC(=O)O)nn3)CC2)n1`, `C#CCOCCOCCOCCNc1nc(N2CCN(C(=O)Cn3cc(CCO)nn3)CC2)nc(N2CCN(C(=O)[C@H](CCCCN)n3cc(CCCC)nn3)CC2)n1` is higher in activation: -2.39% for the first, 2.74% for the second.

First: C#CCOCCOCCOCCNc1nc(N2CCN(C(=O)[C@H](CCC(=O)O)n3cc(CN)nn3)CC2)nc(N2CCN(C(=O)[C@H](CCC(=O)O)n3cc(CN)nn3)CC2)n1
Second: C#CCOCCOCCOCCNc1nc(N2CCN(C(=O)[C@H](CCCCN)n3cc(CCC(=O)O)nn3)CC2)nc(N2CCN(C(=O)[C@H](CCCCN)n3cc(CC(C)O)nn3)CC2)n1 (some centres not stated)
The activation of the first is higher: 1.77% for the first, -4.23% for the second.

Compared with `C#CCOCCOCCOCCNc1nc(N2CCN(C(=O)Cn3cc(CCO)nn3)CC2)nc(N2CCN(C(=O)Cn3cc(CCCN=C(N)N)nn3)CC2)n1`, `C#CCOCCOCCOCCNc1nc(N2CCN(C(=O)[C@H](CCCN=C(N)N)n3cc(C(N)[C@@H](C)CC)nn3)CC2)nc(N2CCN(C(=O)[C@H](CO)n3cc([C@@H](N)C(C)C)nn3)CC2)n1` (some centres not stated) is higher in activation: -2.84% for the first, -0.94% for the second.

Going from `CC1CCN(C(=O)CCNC(=O)c2ccccc2)CC1` to `CN1CCN(C(=O)C(=O)c2cn(CC(=O)N3CCCC3)c3ccccc23)CC1`, the activation falls from 4.37% to 0.5%.

Going from `C#CCOCCOCCOCCNc1nc(N2CCOCC2)nc(N2CCN(C(=O)[C@H](Cc3ccc(O)cc3)n3cc(CCO)nn3)CC2)n1` to `Cc1ccc(C(c2nnnn2CS(=O)(=O)c2ccc(C)cc2)N2CCC(C)CC2)cc1` (configuration not stated), the activation rises from -1.07% to 6.3%.

First: COc1ccc2c(c1)c(=Cc1ccc(N(C)C)cc1)c1cc(-c3ccccc3)[n+](C)n12
Second: Fc1cccc(CSc2nnc3ccc(-c4ccncc4)nn23)c1
The activation of the first is lower: -19.1% for the first, 11% for the second.

Going from `O=C(O)CCc1cccnc1` to `CN(CC(=O)NC1CCCCC1)S(=O)(=O)c1cccc2cccnc12`, the activation rises from 0.08% to 4.22%.

With `CCN(CC)CCCC(C)n1c2nc(=O)[nH]c(=O)c-2nc2cc(Cl)ccc21` (configuration not stated) the activation was 75.3% (active).
For `C#CCOCCOCCOCCNc1nc(N2CCN(C(=O)CCCCCCCCCCNC(=O)[C@H](CCCCN)n3cc(C)nn3)CC2)nc(N2CCN(C(=O)CCCCCCCCCCNC(=O)[C@H](CO)n3cc(CCCSC)nn3)CC2)n1`, the activation was 29.3% (active).
With `C#CCOCCOCCOCCNc1nc(N2CCN(C(=O)CCCCCCCCCCNC(=O)Cn3cc(CCCCCN)nn3)CC2)nc(N2CCN(C(=O)CCCCCCCCCCNC(=O)[C@H](CO)n3cc(CCCSC)nn3)CC2)n1` the activation was 32.6% (active).
`C#CCOCCOCCOCCNc1nc(N2CCN(C(=O)CCCCCCCCCCNC(=O)[C@H]([C@@H](C)CC)n3cc(CCCCN=C(N)N)nn3)CC2)nc(N2CCN(C(=O)CCCCCCCCCCNC(=O)[C@H](CO)n3cc(CCCSC)nn3)CC2)n1` was tested, and the activation was 58% (active).
In the case of `CCCCCCCCCCOC(=O)Cn1c(COc2ccc(C)cc2)[n+](C)c2ccccc21`, the activation was 21.7% (active).
